Bioassay records: PubChem BioAssay, several laboratories
dFosB activator – enhances mouse delta FosB homodimer DNA binding; P13346; purified delta FosB, TAMRA-CDK5 oligo fluorescence polarization; percent of positive-control signal above neutral wells; activation, % at 25 µM; 340,000 compounds, 0.99% hits;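 active = mean activation above about 17%, with every replicate also reaching it, limit read from the data, passing the limit was not always enough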
Target sequence (P13346 whole entry, looked up): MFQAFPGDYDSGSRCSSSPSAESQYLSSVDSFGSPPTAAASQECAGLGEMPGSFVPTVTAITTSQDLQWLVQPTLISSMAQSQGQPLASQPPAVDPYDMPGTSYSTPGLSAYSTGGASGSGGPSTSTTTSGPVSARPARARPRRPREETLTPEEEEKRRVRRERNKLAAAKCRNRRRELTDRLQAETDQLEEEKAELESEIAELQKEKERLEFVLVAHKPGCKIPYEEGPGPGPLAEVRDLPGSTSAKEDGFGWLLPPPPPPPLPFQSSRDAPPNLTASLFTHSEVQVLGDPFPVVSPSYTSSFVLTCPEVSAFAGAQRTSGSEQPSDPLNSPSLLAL
Platelet DG rel – platelet dense granule release activity; human platelet-rich plasma, SFLLRN dense granule ATP release, luminescence; inhibition, %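 (compounds screened at 7.5 µM in platelet-rich plasma)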; 300,000 compounds, 0.22% hits; AID 1663;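 active = mean replicate score, as percent of positive control, at or above 50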
MPTP block – permeability transition pore inhibition; isolated mouse mitochondria, Ca2+ swelling absorbance, 30 min; inhibition, % at 10 µM; 360,000 compounds, 1.4% hits; AID 602449;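 active = inhibition of 50% or more, scaled per plate between neutral and stimulator controls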;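 note: 0% = DMSO wells given calcium and 100% = 1 mM EGTA wells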
HSF1 inh – HSF1 inhibition; NIH3T3-HGL HSE-luciferase, MG132-induced, luminescence 8 h; active compounds read low; AID 2098; 300,000 compounds, 0.77% hits; activity change, negative = inhibition, % at 7.5 µM (by protocol);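 active = more than half of replicate wells show activity change below -50%, luminescence cut by over half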;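 note: luciferase reports HSF-1 transcriptional activity via heat shock element; 0% = median of DMSO wells and -100% = zero luminescence signal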
HSP90 refold inh – inhibitors of HSP90 luciferase refolding in rabbit reticulocyte lysate. luciferase refolding luminescence, 3 h. inhibition, % at 5.6 µM. 290,000 compounds, 0.91% hits. AID 1789;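 active = inhibition above the screen-wide mean plus 3 SD, computed separately per campaign, cut at about 16% in these data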;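 note: 0% = DMSO wells and 100% = 60 µM geldanamycin wells; inhibitors lower the luminescence because luciferase stays unfolded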
HSF1 activator – increases HSF-1 driven luciferase reporter signal; AID 504408; NIH3T3-HGL HSF-1 luciferase reporter, MG132, 8 h; 100% = twice DMSO control signal; activation, % at 9 µM; 300,000 compounds, 1.7% hits;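 active = mean replicate activation of at least 50% with a set share of replicates each reaching 50%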;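 note: 0% = median of the neutral control wells and 100% = twice that signal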
* hit, by the source's call. Shown are actives, neighbours in structure and some others; about 4.9% of the full set was active somewhere.

`O=C(Cn1ncc2c3ccccc3n(Cc3ccccc3)c2c1=O)NCCCN1CCCC1=O` gave dFosB activator -7, Platelet DG rel -9, MPTP block -1, HSF1 inh 10, HSP90 refold inh -2 and HSF1 activator 5.
For CC1=C(C)CC(C(=O)NCc2ccccn2)C(C(=O)O)C1 (stereo not drawn) the results were dFosB activator 10, Platelet DG rel -4, MPTP block 1, HSF1 inh -8, HSP90 refold inh 4 and HSF1 activator -5.
CCn1c(CC(C)C)n[nH]c1=S was read as dFosB activator -1, Platelet DG rel -9, MPTP block 0, HSF1 inh 25, HSP90 refold inh 4 and HSF1 activator 59*.
For CCC(=O)N1c2ccc(S(=O)(=O)CCC(=O)Nc3ccc(OC)cc3OC)cc2CC1C (stereo not drawn) the results were dFosB activator -2, Platelet DG rel -2, MPTP block -2, HSF1 inh 20, HSP90 refold inh 3 and HSF1 activator 53*.
Screening COc1ccc(C(NC(=O)c2ccc(=O)[nH]c2)C(=O)Nc2ccc(C(C)C)cc2)cc1 (stereo not drawn) returned dFosB activator -2, Platelet DG rel 0, MPTP block -4, HSF1 inh -61*, HSP90 refold inh 0 and HSF1 activator -72.
CC(C)CC(N)c1csc(Nc2ccccn2)n1 (stereo not drawn) was read as MPTP block 0.
Screening O=C(Nc1ccc(NC(=O)c2cccs2)cc1)c1cccs1 returned dFosB activator 10, Platelet DG rel 7, MPTP block 0, HSF1 inh 23, HSP90 refold inh -1 and HSF1 activator 43.
Screening CC(C)(C)c1cc[n+](C2=C([O-])c3ccccc3C(=O)/C2=N\S(=O)(=O)c2ccccc2)cc1 returned Platelet DG rel 2, MPTP block 2, HSF1 inh -25, HSP90 refold inh 16* and HSF1 activator -32.
Screening CCN1C(=O)[C@H]2[C@@H](c3ccc(-c4cccc(Cl)c4)cc3)N3CCCC[C@@]3(C(=O)OC)[C@H]2C1=O returned dFosB activator -4, Platelet DG rel -4, MPTP block -1, HSF1 inh 3 and HSF1 activator -6.
For CCOC(=O)c1c(C(C)(C)C)oc2ccc(O)cc12 the results were dFosB activator -10, MPTP block 4 and HSP90 refold inh -2.
O=C(/C=C/c1c(F)cccc1Cl)Nc1nc2ccccc2[nH]1 was read as dFosB activator -6, Platelet DG rel 14, MPTP block 1, HSF1 inh 18, HSP90 refold inh 2 and HSF1 activator 63*.
Screening Cc1nn(Cc2ccccc2Cl)c(Cl)c1C(=O)NCCc1ccccc1 returned dFosB activator -7, Platelet DG rel -3, MPTP block 3, HSF1 inh 41, HSP90 refold inh -1 and HSF1 activator 61*.
O=C(/C=C/c1ccccc1)NCCSCc1ccc(Cl)cc1 was read as dFosB activator -8, Platelet DG rel 5, MPTP block 23, HSF1 inh -8, HSP90 refold inh -5 and HSF1 activator 0.
`CCCCn1c(SCc2nc3ccccc3s2)nc2cc(S(N)(=O)=O)ccc21` gave dFosB activator -8, Platelet DG rel -1, MPTP block 2, HSF1 inh 52, HSP90 refold inh 5 and HSF1 activator 75*.
Screening CCOC(=O)CN1C(=O)S/C(=C/c2ccc3c(c2)n(C)c(=O)n3C)C1=O returned dFosB activator 1, Platelet DG rel -6, MPTP block -1, HSF1 inh -27, HSP90 refold inh 2 and HSF1 activator -44.
For Fc1ccc(-[n+]2nc(Nc3ccccc3)sc2-c2c(Cl)cccc2Cl)cc1 the results were dFosB activator 2, Platelet DG rel 4, MPTP block 39, HSF1 inh -1, HSP90 refold inh 2 and HSF1 activator 5.
Screening CCC(=NCc1ccc(Cl)c(Cl)c1)c1nc(-c2ccco2)oc1O returned dFosB activator -7, Platelet DG rel -2, MPTP block 12, HSF1 inh 37, HSP90 refold inh -4 and HSF1 activator 72*.
`CCc1ccccc1N(CC(=O)NCc1ccco1)C(=O)CCC(=O)Nc1ccccn1` gave dFosB activator -16, Platelet DG rel 9, MPTP block 2, HSF1 inh -70*, HSP90 refold inh -2 and HSF1 activator -77.
For COc1ccc(CCNC(=O)c2ccc(S(=O)(=O)N3CCCCC3)cc2)cc1 the results were dFosB activator 4 and MPTP block 0.
For Cc1onc(-c2ccccc2)c1C(=O)Nc1ncc([N+](=O)[O-])s1 the results were dFosB activator 2, Platelet DG rel 5, MPTP block 8, HSF1 inh -6, HSP90 refold inh -4 and HSF1 activator 2.
`Nc1nc(N)c(-c2cccc(C(F)(F)F)c2)c(Cc2cccc(C(F)(F)F)c2)n1` gave dFosB activator 16* and MPTP block 3.
CCN(CC(=O)Nc1ccc(NC(C)=O)cc1)C(=O)CSCC(=O)Nc1ccc(C)cc1 was read as dFosB activator 4, Platelet DG rel 7, MPTP block 0, HSF1 inh 1 and HSF1 activator 1.
Screening Cc1cc2c(=Cc3ccc(N(C)C)cc3)c3ccccc3n2[n+]1C returned dFosB activator 100*, MPTP block 16, HSF1 inh -5 and HSF1 activator -5.
`COc1ccc(-c2cc(-c3ccc(C)cc3)n[nH]2)c(O)c1` gave dFosB activator 2, Platelet DG rel 17, MPTP block 1, HSF1 inh 8, HSP90 refold inh -2 and HSF1 activator 31.
`O=S(=O)(c1ccc2c(c1)OCCCO2)N1CCNCC1` gave dFosB activator -6, Platelet DG rel 1, MPTP block 0, HSF1 inh -9, HSP90 refold inh 0 and HSF1 activator -14.
For Cc1ncoc1C(=O)Nc1ccc2c(c1)OCCO2 the results were dFosB activator 2, Platelet DG rel 66*, MPTP block 0, HSF1 inh -23, HSP90 refold inh 7 and HSF1 activator -20.
For CC1CCN(Cc2c(C(=O)N/N=C/c3cc(Cl)ccc3O)nnn2-c2nonc2N)CC1 the results were dFosB activator 162*, Platelet DG rel 7, MPTP block 0, HSF1 inh -6, HSP90 refold inh -3 and HSF1 activator -14.
Screening O=C(O)c1cc(-c2c[nH]c3ccccc23)nc2cc3ccccc3cc12 returned Platelet DG rel -1, MPTP block 1, HSF1 inh 3, HSP90 refold inh -2 and HSF1 activator 10.
O=C(Nc1ccc(Nc2ccccc2)cc1)c1ccco1 was read as dFosB activator -10, Platelet DG rel 5, MPTP block 0, HSF1 inh 31, HSP90 refold inh 0 and HSF1 activator 67*.
Screening CCOc1ccc(N(CC(=O)NN=C2CCCC2)S(C)(=O)=O)cc1 returned dFosB activator -9, Platelet DG rel 4, MPTP block -1, HSF1 inh -87*, HSP90 refold inh -2 and HSF1 activator -90.
